{
  "source": "ChEMBL document CHEMBL3988442",
  "about": "“University of Dundee, Small-Polar-MMV Screening Library” (2021)",
  "data": [
    {"target": "AMP-activated protein kinase, AMPK (Homo sapiens) (UniProt P54646+O43741+P54619+Q9UGJ0+Q9Y478+Q13131+Q9UGI9)", "test": "AMP-dependent Kinase enzyme assay. An in vitro enzyme assay that detects ADP turnover that is directly proportional to AMPK activity. This uses naive AMPK that is activated during the assay with MK-8722", "assay_type": "functional", "set-up": "scale not given: direction of the effect not stated beside the values", "conditions": "30 µM", "units": {"Percent Effect": "%"}, "values": [
      {"smiles": "Cc1cc(NC(=O)Cn2ccc(=O)c3ccccc32)[nH]n1", "Percent Effect": -3.42},
      {"smiles": "O=c1[nH]nc(C2CC2)n1-c1cccc(Cl)c1", "Percent Effect": -10.6},
      {"smiles": "COCCNC(=O)N1CCOCC1c1c(C)nn(C)c1C", "note": "(stereo not given)", "Percent Effect": -0.499},
      {"smiles": "O=S(=O)(NCC1(c2cccs2)CCCC1)c1cccnc1", "Percent Effect": -4.96},
      {"smiles": "N#CC1(NC(=O)c2c(F)ccc(OC(F)F)c2F)CCOCC1", "Percent Effect": -2.32},
      {"smiles": "Cc1nnc(NC(=O)NCCN(C(=O)OC(C)(C)C)C2CC2)s1", "Percent Effect": -6.8},
      {"smiles": "CN(Cc1csc(-c2cccs2)n1)CC(O)CO", "note": "(stereo not given)", "Percent Effect": 5.86},
      {"smiles": "COc1cccc(CC2CCCN2Cc2nccn2C)c1", "note": "(stereo not given)", "Percent Effect": -2.19},
      {"smiles": "CC(C)(C)c1noc(CCCC(=O)N2CCNC(=O)C2)n1", "Percent Effect": -8.74},
      {"smiles": "COc1ccc(OC)c(S(=O)(=O)NC(=O)C(C)OC)c1", "note": "(stereo not given)", "Percent Effect": -3.05},
      {"smiles": "Cc1cc(NCCc2nc(C)c[nH]2)nc(-c2ccccc2O)n1", "Percent Effect": 17.8},
      {"smiles": "O=S(=O)(c1cn[nH]c1)N1CCCC(O)(CN2CCOCC2)CC1", "note": "(stereo not given)", "Percent Effect": 13.3},
      {"smiles": "CC(C)c1ccccc1NC(=O)N1C[C@@H]2CC[C@H](C1)N(C)C2=O", "Percent Effect": -7.67},
      {"smiles": "O=C(NC1CCCC1)N1C[C@H]2CN(c3ccncc3)C[C@@]2(C(=O)O)C1", "Percent Effect": 9.08},
      {"smiles": "CSc1ncccc1C(=O)Nc1ccc(Cn2ccccc2=O)cc1", "Percent Effect": -11.3},
      {"smiles": "N#Cc1cccc(S(=O)(=O)NC2CCN(CC(F)(F)F)C2)c1", "note": "(stereo not given)", "Percent Effect": -2.39},
      {"smiles": "N[C@H]1CN(S(=O)(=O)Cc2ccccc2)C[C@@H]1C1CC1", "Percent Effect": -5.29},
      {"smiles": "Cc1cnc(CN(C)Cc2cccc(OC(F)(F)F)c2)cn1", "Percent Effect": -3.05},
      {"smiles": "CC(C)c1ccccc1OCCNC(=O)N1CCC(CC(N)=O)CC1", "Percent Effect": -3.47},
      {"smiles": "NC(=O)CN(Cc1ncc(-c2ccc(Cl)cc2)o1)C1CCCC1", "Percent Effect": -5.3},
      {"smiles": "O=C(NCC(O)c1ccc(F)cc1)C1CCN(C2CCCCC2)CC1", "note": "(stereo not given)", "Percent Effect": -8.77},
      {"smiles": "COc1cccc(CCC(=O)Nc2cnc3c(c2)c(C)nn3C)c1OC", "Percent Effect": 5},
      {"smiles": "Fc1ccccc1OC1CCN(CCn2cc3ccccc3n2)CC1", "Percent Effect": 6.19},
      {"smiles": "CN(C)S(=O)(=O)c1ccc(=O)n(CC2CCCCO2)c1", "note": "(stereo not given)", "Percent Effect": 8.37},
      {"smiles": "CC(=O)N[C@@H]1CN(C(=O)c2cccc(C)c2)C[C@H]1O", "Percent Effect": 8.23},
      {"smiles": "COC(=O)c1ccc(Cn2cccc(C(F)(F)F)c2=O)s1", "Percent Effect": 3.31},
      {"smiles": "Cc1nsc(N2CCCN(CC(=O)N(C)C3CC3)CC2)n1", "Percent Effect": 7.25},
      {"smiles": "Cc1ccc(-c2noc(C3CCN3C(=O)c3c(C)noc3C)n2)s1", "note": "(stereo not given)", "Percent Effect": 5.86},
      {"smiles": "N#CCCN(C(=O)CCc1cscn1)c1ccc2c(c1)OCCO2", "Percent Effect": -3.58},
      {"smiles": "Cc1cc(N2CCC(n3cc(CN4CCNCC4)nn3)CC2)ccn1", "Percent Effect": -7.65},
      {"smiles": "COc1cc(Cl)cc(CN2CCCC(N3CCCC3)C2)c1OC", "note": "(stereo not given)", "Percent Effect": 4.91},
      {"smiles": "Cc1ccc(CN(C)C(=O)CNC(C)(C)c2noc(C(C)(C)C)n2)o1", "Percent Effect": -1.82},
      {"smiles": "O=C(NCc1cc(Br)cs1)Nc1cn[nH]c1", "Percent Effect": -0.469},
      {"smiles": "Cc1nc(C)c(C(=O)N2C[C@@H](C(=O)O)[C@H](C3CC3)C2)s1", "Percent Effect": 7.29},
      {"smiles": "CC(C)Cc1noc(CC2CCS(=O)(=O)C2)n1", "note": "(stereo not given)", "Percent Effect": -13.3},
      {"smiles": "CSCCC(NC(N)=O)C(=O)Nc1ccc(-n2cccn2)nc1", "note": "(stereo not given)", "Percent Effect": -9.12},
      {"smiles": "CN(CCNC(=O)Nc1nccs1)Cc1ccc(F)cc1", "Percent Effect": -0.57},
      {"smiles": "O=C(NCc1sc2ccccc2c1Cl)c1cc2n(n1)CCNC2", "Percent Effect": 10.8},
      {"smiles": "NC(=O)C(NC1CCN(Cc2ccc(F)cc2)CC1)c1ccccc1", "note": "(stereo not given)", "Percent Effect": -4.88},
      {"smiles": "CCCc1noc(C[S+]([O-])CC(=O)NCc2ccccc2)n1", "note": "(stereo not given)", "Percent Effect": -0.224}
    ]}
  ]
}
